# Bioassay records as filed in PubChem BioAssay.
# HEK293 tox – kills HEK 293 cells. actives 6.6% (n = 94,000). Potency, µM (doses to about 115 µM), without a hit: at the highest dose activity change, negative = cytotoxicity, actives largely listed as inhibitors. HEK 293 viability, ATP luminescence (CellTiter-Glo), 48-72 h; further: on the % scale 0 is the no-effect control and ±100 the full control effect; nearly all actives have a fitted effect of over 60% in size
#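 HEK 293 seeded at 250 cells/well receive compound via pintool. After 48 or 72 hr at 37 degree Celsius, 5% CO2 and 95% humidity, CellTiter-Glo is dispensed and luminescence read following 10 min at room temperature.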
# 3T3 cytotox – NIH 3T3 cell cytotoxicity; NIH 3T3 viability, CellTiter-Glo ATP luminescence, 48-72 h; Potency, µM (series often up to 96.7 µM), for inactives: at the highest dose activity change, negative = cytotoxicity, most hits filed as inhibitors; actives 4.3% (n = 94,000); AID 1345082; further: on the % scale 0 is the no-effect control and ±100 the full control effect; nearly all actives have a fitted effect of over 55% in size
#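 Cells were seeded at 400 per well, treated with pin-transferred compound, and kept 48 or 72 hr at 37 °C before CellTiter-Glo addition and luminescence imaging of cellular ATP.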
# FLuc inh – Photinus pyralis luciferase inhibition. P08659. purified P. pyralis luciferase, luminescence, biochemical. Potency, µM (titrated, usually from 115 µM), actives largely listed as inhibitors. actives 2.5% (n = 76,000); further: on the % scale 0 is the no-effect control and ±100 the full control effect; nearly all actives have a fitted effect of over 65% in size
#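 FLuc 10nM, D-luciferin 10uM, ATP 10uM, Mg acetate 10mM, Tris acetate pH 7.5, Tween/BSA; cpd qHTS; enzyme added last; CCD luminescence.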
# hNpr1 antagonist – human Npr1 receptor antagonism | P16066 | HEK293 hNpr1 GloSensor cGMP, ANP-stimulated luminescence | Potency, µM (top dose mostly 46.3 µM), for the others: top-dose activity change, negative = inhibition, most hits filed as inhibitors | actives 1.6% (n = 76,000) | AID 1347048; calls by dose curve; further: on the % scale 0 is the no-effect control and ±100 the full control effect; nearly all actives have a fitted effect of over 60% in size
# Target sequence (P16066 whole entry, looked up): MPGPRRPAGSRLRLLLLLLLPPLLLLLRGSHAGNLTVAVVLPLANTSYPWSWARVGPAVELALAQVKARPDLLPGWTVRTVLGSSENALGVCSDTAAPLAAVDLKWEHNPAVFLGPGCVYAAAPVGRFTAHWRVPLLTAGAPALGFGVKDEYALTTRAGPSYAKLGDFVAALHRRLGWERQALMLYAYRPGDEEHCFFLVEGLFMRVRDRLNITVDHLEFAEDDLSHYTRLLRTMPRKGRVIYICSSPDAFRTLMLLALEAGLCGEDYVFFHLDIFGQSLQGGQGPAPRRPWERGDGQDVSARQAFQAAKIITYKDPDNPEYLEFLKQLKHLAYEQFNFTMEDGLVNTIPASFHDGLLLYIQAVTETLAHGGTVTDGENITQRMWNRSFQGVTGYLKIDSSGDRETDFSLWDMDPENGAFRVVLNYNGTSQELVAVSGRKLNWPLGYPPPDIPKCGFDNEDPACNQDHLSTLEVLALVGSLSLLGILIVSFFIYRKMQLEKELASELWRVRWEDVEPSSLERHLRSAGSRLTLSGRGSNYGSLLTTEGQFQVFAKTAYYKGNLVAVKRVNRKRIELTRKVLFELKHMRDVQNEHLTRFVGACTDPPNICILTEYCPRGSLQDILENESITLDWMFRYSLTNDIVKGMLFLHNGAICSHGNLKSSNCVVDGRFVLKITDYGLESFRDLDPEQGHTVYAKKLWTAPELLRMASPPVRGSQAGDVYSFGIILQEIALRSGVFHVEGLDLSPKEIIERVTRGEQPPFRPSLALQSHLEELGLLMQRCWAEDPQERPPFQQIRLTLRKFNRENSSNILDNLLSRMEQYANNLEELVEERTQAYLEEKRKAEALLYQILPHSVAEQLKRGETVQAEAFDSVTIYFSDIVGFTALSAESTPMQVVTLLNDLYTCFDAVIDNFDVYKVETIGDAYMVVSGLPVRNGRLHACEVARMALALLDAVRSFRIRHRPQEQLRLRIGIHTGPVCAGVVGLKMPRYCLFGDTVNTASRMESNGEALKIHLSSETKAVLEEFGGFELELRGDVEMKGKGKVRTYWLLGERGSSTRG
#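 HEK293 cells stably expressing human Npr1 and cGMP GloSensor pGS-40F, loaded 2 h with 2% GloSensor reagent, given compound 30 min at room temperature. Luminescence read before and 20 min after 0.1 nM hNppA.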
# GPT2 inh – inhibitors of human GPT2 alanine aminotransferase. actives 0.25% (n = 100,000). AID 1671188. Potency, µM (highest dose often 57.7 µM), for the others: at the highest dose activity change, negative = inhibition, hits mostly inhibitors. Recombinant GPT2, coupled pyruvate oxidase/HRP Amplex Red fluorescence. Q8TD30; further: on the % scale 0 is the no-effect control and ±100 the full control effect; nearly all actives have a fitted effect of over 60% in size
#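 Fluorescence read-out: pyruvate from GPT2 turnover coupled to pyruvate oxidase, HRP and Amplex Red (0.2mM ThPP, 0.2U/mL PO and HRP, 50uM Amplex final). Substrates 250uM a-KG, 2mM L-alanine; enzyme 10ng/uL; 30 min RT.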
# NPR1 antag cnf – confirmation of human Npr1 natriuretic peptide receptor antagonists | HEK293 hNpr1 cGMP GloSensor luminescence, ANP-stimulated | shares compounds with hNpr1 antagonist | Potency, µM (titrated, usually from 57.6 µM), inactives show at the highest dose activity change, negative = inhibition, hits mostly inhibitors | AID 1347044 | actives 76% (n = 1,400); calls by dose curve; further: nearly all actives have a fitted effect of over 70% in size
# Npr2 selectivity – hNpr2 antagonism, selectivity versus Npr1. shares compounds with hNpr1 antagonist. HEK293 hNpr2 GloSensor cGMP luminescence, CNP-stimulated. Potency, µM (highest dose often 57.6 µM), for inactives: top-dose activity change, negative = inhibition, hits mostly inhibitors. actives 67% (n = 1,400); calls by dose curve; further: nearly all actives have a fitted effect of over 70% in size
# FLuc inh counter – inhibits firefly luciferase, false Npr1 antagonist flag; purified FLuc enzyme, luminescence, Km substrate; AID 1347047; actives 0.7% (n = 1,400); shares compounds with hNpr1 antagonist; Potency, µM (titrated, usually from 57.6 µM), for the others: at the highest dose activity change, negative = inhibition, actives largely listed as inhibitors; further: series mostly up to about 58 µM; 0% is about no effect
# GloSensor cGMP – reduces cGMP signal in GloSensor control cells; shares compounds with hNpr1 antagonist; HEK293 GloSensor cGMP, SNP-stimulated, luminescence; Potency, µM (titrated, usually from 57.6 µM), inactives show at the top dose activity change, negative = inhibition, usual class: inhibitors; actives 69% (n = 1,400); AID 1347051; calls by dose curve; further: on the % scale 0 is the no-effect control and ±100 the full control effect; nearly all actives have a fitted effect of over 70% in size
# The depositor's hits bear a star; i = inactive; ? = inconclusive; / = no result shown; [ ] = dose if it differs, or a comment. A selection: hits, their analogues and other compounds. The true share with any hit is near 10%. Unless noted, the call rests on the fitted dose curve; in most records, active means well fitted curve in the direction sought with a large enough effect; inconclusive means small, poorly fitted or top-dose-only effect, or another doubt; inactive means no such curve, though single readings can be large; an effect the other way counts as inactive or inconclusive. Potency means the concentration at half of the fitted maximal effect.
SMILES,HEK293 tox,3T3 cytotox,FLuc inh,hNpr1 antagonist,GPT2 inh,NPR1 antag cnf,Npr2 selectivity,FLuc inh counter,GloSensor cGMP
O=C(N1CCC(c2noc(C3CC3)n2)C1)C1(c2ccccc2)CC1 (centres undefined),7%,-4%,i,6%,-6%,/,/,/,/
CC1(C)[C@H](Cc2cc(CCO)on2)C[C@@H]1NCc1ccncc1,?,?,i,-28%[70.6 µM],i,/,/,/,/
CN(C)C(=O)N1CCCCC(NC2CCN(c3ccc4c(c3)CCC4)CC2)C1 (centres undefined),?,?,i,0%,i,/,/,/,/
CC1(c2ccccc2)N(Cc2ccccc2C#N)C(=O)OC12CCN(Cc1c[nH]c3ccccc13)CC2 (centres undefined),14µM*,22µM*,i,?,-12%,19µM*,19µM*,0%,-9%
O=C(c1cn(CCc2ccccc2)nn1)N1CCC(OCc2ccccn2)CC1,-12%,-24%,i,-2%,i,/,/,/,/
O=C1COc2ccc(OCc3ccc(F)cc3)nc2CN1CCOc1ccccc1,?,?,i,32µM*,-14%[88.5 µM],35µM*,35µM*,-3%[86.2 µM],28µM*
O=C1NCN(Cc2ccc(Cl)cc2)C12CCN(Cc1cccnc1)CC2,?,?,i,18%,5%,/,/,/,/
CN(C)C[C@H]1O[C@H](Cc2cc(-c3cccc(O)c3)on2)CC[C@@H]1O,-29%[172 µM],-9%[174 µM],i,28µM*,i,?,-19%[86.2 µM],-16%[86.2 µM],?
CCC(=O)N1CCc2c(C(=O)NCc3ccncc3)cccc21,4%,4%,i,3%,0%,/,/,/,/
CCOc1ccc2c(n1)CCN(C(=O)Nc1cccc(CC)c1)C2,?,?,?,-30%,i,/,/,/,/
COc1cccc(CCC(=O)N2CCC(Cc3nc(C4CCOCC4)no3)CC2)c1,-9%,-9%,i,-17%,i,/,/,/,/
COC(=O)CCNC(=O)C1c2ccccc2C(=O)N(Cc2ccccc2)C12CCCC2 (centres undefined),-9%,5%,i,1%,i,/,/,/,/
CC(C)NC(=O)C1CCN(c2nccc(Nc3ccccc3F)n2)CC1,?,?,/,/,2%,/,/,/,/
CC(C)c1ccc(CNC(=O)C2CCN(c3cc(C(F)(F)F)ncn3)CC2)cc1,?,?,i,13µM*,-15%,24µM*,22µM*,3%,22µM*
COc1cccc(C(=O)Nc2cnc(-c3ccccc3)nc2)c1,?,-22%,i,-29%,-7%,/,/,/,/
O=S1(=O)CC(COCc2ccccc2)CN1c1ccccc1 (centres undefined),-16%,?,/,/,/,/,/,/,/
O=C(NC1CCCC1)c1nc2cccnc2n(CCc2ccccc2)c1=O,?,?,/,/,i,/,/,/,/
Cc1cc(CNC(=O)c2ccc(S(=O)(=O)NCC(F)F)cc2)on1,-15%,-12%,i,-2%,i,/,/,/,/
N[C@H]1CN(S(=O)(=O)c2ccc(OC(F)F)cc2)C[C@@H]1C1CC1,i,1%,i,2%,-10%,/,/,/,/
O=C(CCC1CCCC1)N1CCC(Cc2nc(C3CCOCC3)no2)CC1,?,?,i,10µM*,0%,12µM*,17µM*,5%,12µM*
CC1(COCC2CC2)COc2ccc(C(=O)NCc3ccccc3)cc2N1 (centres undefined),?,?,i,-7%[70.6 µM],-2%[88.5 µM],/,/,/,/
CCOc1ccc(CC(=O)N2CCC(Cc3nc(-c4ccc(OC)cc4)no3)CC2)cc1,?,?,i,4.5µM*,?,2.7µM*,3.9µM*,-1%,3.4µM*
O=C(c1cnc2c(c1)N(C(=O)CCc1ccccc1)CCC2)N1CCN(Cc2ccccc2)CC1,?,-13%,i,-1%,i,/,/,/,/
O=C(c1ccccc1F)N1CCC(n2cc(-c3nc(-c4ccccc4)no3)nn2)C1 (centres undefined),?,?,i,14µM*,i,22µM*,22µM*,-13%,17µM*
O[C@@H]1C[C@@H](c2nc(-c3ccncc3)no2)N(Cc2ccc(F)cc2)C1,-5%[172 µM],-22%[174 µM],i,-3%[70.6 µM],-7%[88.5 µM],/,/,/,/
O=C(c1cc(Cl)ccc1F)N1CCN(C(=O)c2nnn3c2COC(c2ccccc2)C3)CC1 (centres undefined),?,-27%,i,?,3%,24µM*,?,0%,?
O=C(CCC1CC1)N1CCC(c2cc(Cc3ccccc3)[nH]n2)CC1,?,?,i,-27%,i,-27%,-25%,-12%,-27%
COc1ccc(-c2ccnc3nc(CCc4ccccc4)nn23)c(F)c1,?,?,i,5%,-7%,/,/,/,/
COc1ccc(NC(=O)c2ccc3c(c2)N(S(=O)(=O)c2ccccc2)CC3)cc1,?,-2%,i,10µM*,i,24µM*,24µM*,-14%,22µM*
O=C(c1ccccc1)N1CCC2(CC1)CCN(Cc1cccs1)c1ccccc1O2,?,?,i,4%,i,/,/,/,/
